Laboratory results from PubChem BioAssay (Tox21).
“And” between values parts separate entries of the source, which are not always exact repeats. Equal entries are not always repeated. Results filed as inconclusive are left out. The source made the active and inactive calls. Unless noted, calls follow the shape of the dose curve; as a rule, active = well fitted curve in the direction sought with a large enough effect in the repeat runs; inconclusive = weak or mixed curves; inactive = no such curve, though single readings can be large; an effect the other way counts as inactive or inconclusive.

What was measured:
[1] = qHTS assay to identify small molecule agonists of the hypoxia (HIF-1) signaling pathway - cell viability counter screen (AID 1224844; calls by dose curve; also: nearly all actives have a fitted effect of over 50% in size)
Procedure, shortened: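 HRE-bla ME-180 cells, 2,000/well in 0.5% dialyzed FBS medium, treated 17 h at 37C with compounds. Viability read in the same wells as the bla reporter, by CellTiter-Glo luminescence after 30 min at room temperature.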

[2] = qHTS assay to identify small molecule agonists of H2AX (AID 1224845; active = well fitted activation curve with a large enough effect in the signal ratio in the repeat runs, not every such curve was filed as active; the % refers to the signal ratio)
Procedure, shortened: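 Wild-type CHO-K1 cells, plated overnight, exposed 3hr at 37C to 15 concentrations (0.76% DMSO final). Lysed, then HTRF anti-pH2AX (S139) cryptate and anti-H2AX-d2 antibodies, 24 hr room temperature; 665/620 nm emission read.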

[3] = qHTS assay to identify small molecule agonists of the hypoxia (HIF-1) signaling pathway (AID 1224846; active = well fitted activation curve with a large enough effect in the signal ratio in the repeat runs, not every such curve was filed as active; the % refers to the signal ratio)
Procedure, shortened: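 HRE-bla ME-180 beta-lactamase reporter cells in medium with 0.5% dialyzed FBS, pre-incubated 5 h then exposed to compounds 17 h at 37C, 5% CO2; reporter induction read with CCF4-AM FRET substrate.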

[4] = qHTS assay to identify small molecule agonists of H2AX - cell viability counter screen (AID 1224847; calls by dose curve; also: top concentration of the series differs between compounds; nearly all actives have a fitted effect of over 30% in size)
Procedure, shortened: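 Viability of CHO-K1 (wild type) cells after 3 hr compound exposure was measured by CellTiter-Glo luminescence.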

[5] = qHTS RealTime-Glo MT Cell Viability Assay in HepG2 cells - 24 hour (AID 1224867); also: nearly all actives have a fitted effect of over 50% in size
Procedure, shortened: (§1)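 Cells + NanoLuc/prosubstrate dispensed (600 cells/well) → 5 h at 37 C/5% CO2 → compounds in DMSO transferred → 40 h incubation at 37 C, luminescence read at 0, 8, 16, 24, 32, 40 h.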

[6] = qHTS RealTime-Glo MT Cell Viability Assay in HEK293 cells - 32 hour (AID 1224868); also: top concentration of the series differs between compounds; nearly all actives have a fitted effect of over 50% in size
Procedure, shortened: (§2)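 Tox21 10K qHTS, HEK293, 600 cells/well, RealTime-Glo reagent co-dispensed with cells; 5 h preincubation, compound by pintool, 37 C, luminescence at 0–40 h.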

[7] = qHTS RealTime-Glo MT Cell Viability Assay in HepG2 cells - 40 hour (AID 1224870); also: nearly all actives have a fitted effect of over 50% in size
Procedure, shortened: (§3)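 HepG2 cells (600/well) mixed with RealTime-Glo MT reagent, settled 5 h at 37 C/5% CO2 before compound addition. Nonlytic NanoLuc luminescence from viable-cell prosubstrate reduction read repeatedly during 40 h treatment at 37 C.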

[8] = A CellTox Green Cytotoxicity Assay to monitor cytotoxicity in HEK293 cells - 40 hour (AID 1224871); also: nearly all actives have a fitted effect of over 45% in size
Procedure, shortened: (§4)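 HEK293 cells, 600/well, were preincubated 5 hours and then exposed to compounds at 37 C for up to 40 hours. A cell-impermeant cyanine dye staining dead-cell DNA was read by fluorescence at 0, 8, 16, 24, 32 and 40 h time points.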

[9] = qHTS RealTime-Glo MT Cell Viability Assay in HEK293 cells - 16 hour (AID 1224872)
Procedure, shortened: as §2

[10] = qHTS RealTime-Glo MT Cell Viability Assay in HepG2 cells - 8 hour (AID 1224873); also: nearly all actives have a fitted effect of over 55% in size
Procedure, shortened: as §3

[11] = qHTS RealTime-Glo MT Cell Viability Assay in HEK293 cells - 40 hour (AID 1224874); conditions: RealTime-Glo luminescence; max response: stronger effect = lower value; also: nearly all actives have a fitted effect of over 50% in size
Procedure, shortened: (§5)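 600 cells/well were plated with the nonlytic NanoLuc/prosubstrate reagent, pre-incubated 5 h, then given 23 nL of compound in DMSO. Incubation at 37 C for 40 h, with luminescence from viable-cell-reduced substrate read repeatedly from 0 h.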

[12] = A CellTox Green Cytotoxicity Assay to monitor cytotoxicity in HEK293 cells - 24 hour (AID 1224875); also: nearly all actives have a fitted effect of over 45% in size
Procedure, shortened: as §4

[13] = A CellTox Green Cytotoxicity Assay to monitor cytotoxicity in HepG2 cells - 16 hour (AID 1224876); also: nearly all actives have a fitted effect of over 45% in size
Procedure, shortened: (§6)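 HepG2 cells, 600/well, preincubated 5 h with CellTox Green dye, then exposed to Tox21 compounds in DMSO at 37 C for up to 40 h. Dead-cell DNA fluorescence read at the indicated time point.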

[14] = qHTS RealTime-Glo MT Cell Viability Assay in HepG2 cells - 32 hour (AID 1224877); also: nearly all actives have a fitted effect of over 55% in size
Procedure, shortened: as §1

[15] = A CellTox Green Cytotoxicity Assay to monitor cytotoxicity in HepG2 cells - 24 hour (AID 1224878); also: nearly all actives have a fitted effect of over 45% in size
Procedure, shortened: as §6

[16] = A CellTox Green Cytotoxicity Assay to monitor cytotoxicity in HepG2 cells - 40 hour (AID 1224879); also: nearly all actives have a fitted effect of over 40% in size
Procedure, shortened: as §6

[17] = qHTS RealTime-Glo MT Cell Viability Assay in HEK293 cells - 0 hour (AID 1224880)
Procedure, shortened: as §5

[18] = A CellTox Green Cytotoxicity Assay to monitor cytotoxicity in HEK293 cells - 0 hour (AID 1224869); also: nearly all actives have a fitted effect of over 50% in size
Procedure, shortened: as §4

[19] = qHTS assay to identify small molecule antagonists of the estrogen related receptor (ERR) signaling pathway from Tox21 library (AID 1224848); also: nearly all actives have a fitted effect of over 50% in size
Procedure, shortened: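 ERR reporter cell line (from NTP) seeded 2,000 cells/well, rested 6 h at 37 C/5% CO2, then pin-dosed with compounds in DMSO. After 18 h at 37 C, ONE-Glo added; luminescence read after 30 min at room temperature.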

[20] = qHTS assay to identify small molecule agonists of the estrogen related receptor (ERR) signaling pathway from Tox21 library (AID 1224849; calls by dose curve; also: nearly all actives have a fitted effect of over 15% in size); conditions: ERR reporter cell line, ONE-Glo luciferase, 18 h; at 92.4 µM (top of the series)
Procedure, shortened: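 ERR reporter cells (NTP line) pre-incubated 6 hours at 37 C, then exposed to compounds for 18 hours at 37 C. ONE-Glo luciferase luminescence was read after 30 minutes at room temperature.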
% is scaled to controls: 0 for no effect and ±100 for the full control effect.

CN(C1CCCCC1)C1CCCCC1
inactive: Potency [1] | Potency [2] | outcome [3] | Potency [4] | Potency [5] | Potency [6] | Potency [7] | Potency [8] | Potency [9] | Potency [10] | max response [11] -2.03% | Potency [12] | Potency [13] | Potency [14] | Potency [15] | Potency [16] | outcome [17]

Cc1ccc(N)c(C)c1
inactive: Potency [1] | Potency [2] | outcome [3] | Potency [4] | Potency [6] | Potency [7] | Potency [9] | Potency [10] | max response [11] 4.9% and -12.6% | Potency [12] | Potency [13] | Potency [14] | Potency [15] | Potency [16] | outcome [17]

CC(Oc1cc(Cl)c(Cl)cc1Cl)C(=O)O (stereo not given)
inactive: Potency [1] | Potency [2] | outcome [3] | Potency [4] | Potency [6] | Potency [18] | Potency [7] | Potency [8] | Potency [9] | Potency [10] | max response [11] 3.67% | Potency [12] | Potency [13] | Potency [14] | Potency [15] | Potency [16] | outcome [17]

O=C(O)C(Cl)(Cl)Br
inactive: Potency [1] | Potency [2] | outcome [3] | Potency [4] | Potency [6] | Potency [18] | Potency [7] | Potency [8] | Potency [9] | Potency [10] | max response [11] 0.585% | Potency [13] | Potency [14] | Potency [15] | Potency [16] | outcome [17]

FC(F)OC(F)(F)C(F)Cl (stereo not given)
inactive: Potency [1] | Potency [2] | outcome [3] | Potency [4] | Potency [6] | Potency [18] | Potency [7] | Potency [8] | Potency [9] | Potency [10] | max response [11] 8.01% | Potency [12] | Potency [13] | Potency [14] | Potency [15] | Potency [16] | outcome [17]

C1CS1
inactive: Potency [1] | Potency [2] | outcome [3] | Potency [19] | activity change, positive = activation [20] -0.221% | Potency [5] | Potency [6] | Potency [18] | Potency [7] | Potency [8] | Potency [9] | Potency [10] | max response [11] 12% | Potency [13] | Potency [14] | Potency [15] | Potency [16] | outcome [17]
